PfHsp90 set2: reduces growth (ATP signal) of yeast expressing P. falciparum Hsp90; S. cerevisiae expressing PfHsp90, BacTiter-Glo ATP, 48 h; yeast lacking PDR1 and PDR3 efflux regulators; inhibition, % at 9.4 µM; 0.32% of 310,000 active; AID 504621;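 active = every replicate shows inhibition above about 80%, whatever the replicate mean, limit read from the data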;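 also: 0% = DMSO neutral controls and 100% = 20 µM radicicol positive controls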
tim23-1 inh: tim23-1 yeast growth inhibition. 1.3% of 330,000 active. S. cerevisiae tim23-1 growth, BacTiter-Glo luminescence, 24 h. inhibition, % at 20 µM;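 active = growth inhibition of the mutant yeast at or above 50%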;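 also: temperature-sensitive mutant grown at 25 °C; plate controls were DMSO-treated mutant yeast for no effect and medium wells lacking yeast for full effect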
TIM10 inh: inhibits growth of TIM10 yeast strain | S. cerevisiae TIM10 strain growth, BacTiter-Glo luminescence, 24 h | inhibition, % at 10 µM | 1.4% of 330,000 active | AID 463195;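 active = inhibition of 40% or more at the single tested concentration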;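 also: wild-type TIM10 isogenic control strain grown at permissive 25 °C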
NALP1 yeast inh: blocks the NALP1 inflammasome reconstituted in yeast; AID 2071; 0.61% of 280,000 active; inhibition, % at 10 µM; S. cerevisiae NALP1/ASC/caspase-1 growth, X-gal OD620, 72 h; in the data active = inhibition mostly above about 24%, no sharp cut-off; inactive = mostly below about 32%
NLRP3 yeast inh: NALP3 inhibition in yeast; AID 2825; inhibition, % at 10 µM; 0.39% of 330,000 active; Yeast reconstituted NLRP3/ASC/caspase-1, beta-gal luminescence, 24 h;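 active = inhibition of 50% or more; inactive = inhibition below 50%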;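 also: plate controls were induced DMSO wells for no effect and uninduced yeast grown without galactose for full effect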
tim10-1 inh: growth inhibitors of tim10-1 mutant yeast; 2.2% of 330,000 active; S. cerevisiae tim10-1 ts strain growth, BacTiter-Glo, 24 h; inhibition, % at 20 µM;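 active = inhibition of at least 40%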;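 also: mutant grown at 25 °C; 0% = DMSO wells with yeast and 100% = wells holding no yeast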
tim10-1 conf: tim10-1 yeast growth inhibition, confirmed | shares compounds with tim10-1 inh | S. cerevisiae tim10-1 ts strain growth, BacTiter-Glo, 24 h | inhibition, % at 20 µM | 56% of 7,400 active | AID 463213;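 active = inhibition of yeast growth at or above a set limit in either of two repeat tests at 20 µM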;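 also: tim10-1 mutant grown at permissive 25 °C to find synthetic lethal compounds; 0% = DMSO yeast wells and 100% = medium wells without yeast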
Numbers without * were called inactive; nt = no result given. Most compounds without a hit are left out; they make up all but 4.1% or so of the library.

SMILES	PfHsp90 set2	tim23-1 inh	TIM10 inh	NALP1 yeast inh	NLRP3 yeast inh	tim10-1 inh	tim10-1 conf
C=CCN(C(=O)c1cccc(S(=O)(=O)N2CCN(C)CC2)c1)c1nc(-c2ccccc2)cs1	0.4	47.7	30.8	0.4	3.5	49.9*	41.0*
CN(C(=S)NC1CCCCC1)C1(c2ccccc2Cl)CCCCC1=O (stereo not drawn)	-1.4	42.2	26.7	9.4	9.6	46.0*	35.0*
CCOc1ccc(OCCC(=O)N(CCC(C)C)c2c(N)n(Cc3ccccc3)c(=O)[nH]c2=O)cc1	-4.9	-7.2	-2.1	nt	-12.2	4.5	nt
Cc1ccc2c(CN3CCN(S(=O)(=O)/C=C/c4ccccc4)CC3)cc(=O)oc2c1	-16.4	47.1	36.4	39.1	6.1	40.2*	35.6*
O=C(CCc1nnc2n(Cc3ccc(Cl)cc3)c(=O)c3ccccc3n12)N1CCN(c2ccccn2)CC1	-36.9	30.6	15.4	5.5	23.3	44.3*	18.6
O=C(NC12CC3CC(CC(C3)C1)C2)c1cc([N+](=O)[O-])ccc1N1CCOCC1	11.1	9.5	-1.0	14.1	14.9	28.5	nt
CC(C)(C)n1nnnc1C(c1ccccc1F)N(Cc1ccco1)CC1CCCO1 (stereo not drawn)	10.0	47.5	19.0	-29.6	6.4	41.0*	21.6
CN1Cc2c(N3CCOCC3)nc3sc(C#N)c(N)c3c2CC1(C)C	1.4	-12.5	-8.0	15.6	5.6	-18.6	nt
CCc1ccccc1NC(=O)CN1CCN(CC(=O)Nc2cc(C)ccc2OC)CC1	-10.2	17.3	-3.0	27.4	1.3	11.5	nt
COC(=O)Sc1nc(N2CCOCC2)c2c(c1C#N)CC(C)(C)OC2	9.9	5.7	38.8	11.2	-5.3	45.4*	31.4*
O=S(=O)(c1ccc(Br)cc1)c1nc(-c2ccco2)oc1NCCCn1ccnc1	9.0	-23.0	3.7	nt	8.6	-12.4	nt
COc1ccc(/C=N/n2c(=S)n(C)c3ccccc32)cc1OC	-6.1	41.4	37.0	11.6	-7.0	42.6*	30.4*
CN1/C(=C/C2CC(=O)N(c3cccc4ccccc34)C2=O)C(C)(C)c2ccccc21 (stereo not drawn)	15.2	40.7	39.5	6.7	0.5	50.7*	39.0*
Cc1csc2nc(O)c(C(=O)NCCCN3CCCC3=O)c(=O)n12	nt	4.2	-11.9	nt	14.3	1.2	nt
Cc1cccc(N2C(=O)CN(Cc3cccs3)C2=S)c1	18.8	44.6	33.4	2.6	13.8	42.5*	25.1
Cc1[nH]c2c(ccc3ccccc32)c1C1C(CCN)C1(C)C (stereo not drawn)	nt	48.5	29.2	19.4	16.3	44.5*	32.5*
N#Cc1ccccc1OCC(=O)Nc1nnc(C2CC2)s1	6.3	10.3	-3.6	nt	15.3	0.6	nt
O=C(COC(=O)c1ccc([N+](=O)[O-])s1)NNC(=O)c1ccccc1	nt	26.8	15.7	nt	17.4	6.6	nt
Cc1cc(-c2nc3cc(F)ccc3s2)ccc1N	-4.9	nt	nt	nt	nt	nt	nt
CCOc1ccc(C(=O)Nc2cnn(Cc3ccc(Cl)c(Cl)c3)c2)cc1	-2.8	33.3	30.7	3.7	15.2	40.6*	35.2*
O=C(NCCOc1ccc(Cl)cc1)c1cccc(S(=O)(=O)N2CCCC2)c1	7.3	9.2	-6.4	nt	25.6	20.3	nt
Cc1c(Cl)cccc1NC(=S)/C(=C(\[O-])c1ccc(Cl)s1)[n+]1ccccc1	-5.6	42.1	19.3	3.9	18.4	47.1*	36.5*
Cc1ccc(C(=O)NCC#N)cc1	11.8	3.8	-10.6	-4.7	11.8	7.0	nt
O=C1OCCN1N1CCOC1=O	23.6	nt	nt	nt	nt	nt	nt
CSc1nsc(/C=C/Nc2ccc(O)cc2C)c1C#N	-5.2	27.3	17.6	-1.0	5.5	46.5*	20.8
SMILES	PfHsp90 set2	tim23-1 inh	TIM10 inh	NALP1 yeast inh	NLRP3 yeast inh	tim10-1 inh	tim10-1 conf
COc1cc(CCC(=O)NCCc2ccc(F)cc2)cc(OC)c1OC	-10.4	1.4	4.0	10.7	10.9	14.5	nt
O=C(NCC(=O)N(c1cccc(F)c1)C(C(=O)NC1CCCC1)c1cccnc1)c1ccco1 (stereo not drawn)	13.1	0.6	10.4	25.1	4.5	-18.0	nt
Cc1ccc(OCC(=O)O/N=C(\N)Cc2cccs2)cc1C	-28.4	38.1	22.5	nt	38.5	43.8*	28.5
COc1ccc(C(=O)N2CCN(C)C(=O)[C@@H]2C)cc1OC1CCN(C(C)=O)CC1	5.0	12.8	3.2	8.8	11.9	-0.9	nt
C=CCNC(=O)/C(C#N)=C/c1ccc2c(c1)OCCO2	-3.9	29.6	3.7	7.8	5.6	43.4*	26.2
CCN(CC(=O)NCc1cccs1)C(=O)COc1ccc(C(C)=O)cc1	5.5	-10.8	0.3	nt	7.3	-6.2	nt
O=C(COC(=O)c1cccc(-n2cnnn2)c1)c1ccc(Br)cc1	nt	-4.7	15.0	nt	24.1	7.0	nt
C/C1=C\CCC2C(/C=C(\C)CC1)OC(=O)C2CN1CCCCC1 (stereo not drawn)	-9.5	34.9	29.8	2.9	-14.1	40.5*	43.1*
S=C(NCCC(c1ccccc1)c1ccccc1)Nc1cccc(Cl)c1	-20.5	32.4	33.2	2.8	30.3	40.1*	17.4
COc1ccc(C(O)Cn2ccsc2=NC(C)=O)cc1 (stereo not drawn)	15.0	2.3	14.8	4.9	21.7	-11.6	nt
CCOCCCNC(=O)C1CCCN(S(=O)(=O)c2ccc(-n3cnnn3)cc2)C1 (stereo not drawn)	18.2	-10.2	-0.2	2.3	5.6	-11.6	nt
CCOc1ccc(NC(=O)c2cc3cc4ccc(C)cc4nc3o2)cc1	nt	2.6	-0.8	0.6	3.1	9.3	nt
O=C(c1ccc(CSc2ccccc2)cc1)N1CCN(c2ccccc2)CC1	-15.9	31.5	6.6	10.1	21.0	45.4*	40.4*
CN(C)S(=O)(=O)c1cc(NC(=O)COC(=O)CC2CC3CCC2C3)ccc1Cl (stereo not drawn)	13.8	11.3	1.1	nt	-11.1	-5.9	nt
COCCN(C(=O)COC(=O)CSc1ccccc1)c1c(N)n(Cc2ccccc2)c(=O)[nH]c1=O	10.5	-7.4	0.3	nt	8.6	5.3	nt
C=CCn1c(SCC(=O)C(C)(C)C)nnc1-c1cccs1	nt	18.5	0.5	23.6	7.2	17.4	nt
CN1CCN(c2nc(-c3cccnc3)nc3ccccc23)CC1	-15.6	9.6	-1.4	33.2	16.2	8.8	nt
CN(Cc1nc2ccccc2c(=O)[nH]1)C(=O)c1cccc(NC(=O)c2cccs2)c1	17.8	16.6	5.4	nt	11.2	7.4	nt
CCOC(=O)c1sc(Nc2cccc(C)c2C)nc1C	nt	27.1	32.4	-3.8	8.3	43.4*	32.3*

Compound activity (PubChem)
